Compounds with a hit are over-represented: about 7.5% of the library has one in this group of screens.
Rab9 promoter act – activates the Rab9 promoter | Huh7 Rab9 promoter-luciferase reporter, luminescence, 24 h | 320,000 tested, 2.8% active | AID 485297 | Potency, µM (series often up to 9.22 µM), for inactives: top-dose activation, negative = inhibition, hits mostly activators; also: % of control where 0% means no effect; nearly all actives have a fitted effect of over 60% in size
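Cells were plated at 1500 per well in reduced-serum medium with 10% FBS and left 2 h. Compound in DMSO was then added for 24 h at 37 °C. Reporter signal was read by luminescence after 10 min with luciferase detection reagent.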
ELG1 genotox – inducers of genotoxicity in HEK293T ELG1-luciferase cells; HEK293T ELG1-luciferase reporter, luminescence, 16 h; Potency, µM (highest dose often 46 µM), inactives show at the top dose activity change, positive = activation, actives largely listed as activators; 330,000 tested, 1.3% active; AID 504466; also: % of control where 0% means no effect; nearly all actives have a fitted effect of over 60% in size
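HEK293T cells expressing luciferase-tagged ELG1 were treated with compound or DMSO for 16 hr at 37°C. Luciferase activity was then read after 30 min with ONE-Glo at room temperature; rising signal flags genetic stress.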
KinaseGlo FLuc – counter-screen: inhibitors of Kinase-Glo firefly luciferase; Q27757; Kinase-Glo luciferase, ATP luminescence, 8 min; Potency, µM (series often up to 38.3 µM), for inactives: top-dose activity change, negative = inhibition, most hits filed as inhibitors; 200,000 tested, 0.28% active; also: % is scaled to controls: 0 for no effect and ±100 for the full control effect; nearly all actives have a fitted effect of over 60% in size
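Luminescence was the read-out, taken after 8-minute incubation at ambient temperature. Luciferase turned over luciferin with 10 uM ATP in imidazole pH 7.2 buffer containing KCl, MgCl2, Tween 20 and BSA.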
FLuc modulator – inhibits or activates purified firefly luciferase, miR-21 counter-screen; P08659; purified FLuc, Km substrates, luminescence inhibition; Potency, µM (top dose mostly 57.5 µM), inactives show at the highest dose activity change, negative = inhibition, most hits filed as inhibitors; 360,000 tested, 6.9% active;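 also: plate controls were vehicle for no effect and reference inhibitor for full effect; nearly all actives have a fitted effect of over 55% in size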
Target sequence (P08659 whole entry, looked up): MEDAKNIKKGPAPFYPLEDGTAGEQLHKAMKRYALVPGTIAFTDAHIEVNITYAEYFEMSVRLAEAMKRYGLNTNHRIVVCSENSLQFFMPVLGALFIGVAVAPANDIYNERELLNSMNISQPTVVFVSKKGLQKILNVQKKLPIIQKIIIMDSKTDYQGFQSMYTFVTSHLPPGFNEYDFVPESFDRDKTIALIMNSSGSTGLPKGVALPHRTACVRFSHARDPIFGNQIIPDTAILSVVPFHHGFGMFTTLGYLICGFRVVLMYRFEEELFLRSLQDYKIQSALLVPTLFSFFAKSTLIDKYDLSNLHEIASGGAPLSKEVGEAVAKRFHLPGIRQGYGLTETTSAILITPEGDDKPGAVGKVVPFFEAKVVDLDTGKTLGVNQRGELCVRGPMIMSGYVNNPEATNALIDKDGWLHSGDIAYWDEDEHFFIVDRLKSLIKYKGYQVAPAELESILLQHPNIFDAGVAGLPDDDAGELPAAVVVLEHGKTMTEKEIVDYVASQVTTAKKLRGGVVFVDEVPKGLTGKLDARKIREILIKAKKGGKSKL
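Biochemical qHTS of compounds, final roughly 60 µM downward over six points, against 10 nM purified firefly luciferase using Km concentrations of substrates (10 uM D-luciferin, 10 uM ATP) in Tris acetate pH 7.5 buffer; luminescence output.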
NPC1 promoter act – activates the NPC1 promoter; Huh7 NPC1 promoter luciferase reporter, 24 h; AID 485313; Potency, µM (highest dose often 9.22 µM), for the others: at the top dose activation, usual class: activators; 320,000 tested, 2.4% active; also: % of control where 0% means no effect; nearly all actives have a fitted effect of over 60% in size
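In 1536-well qHTS, Huh7 cells harboring an NPC1 promoter–luciferase construct received compound for 24 h; activation was quantified by luminescence following luciferase reagent addition.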
SMN2 splice enh – increases expression of the SMN2 splice variant; AID 1458; 210,000 tested, 2.8% active; HEK293 SMN2-luciferase splicing reporter, luminescence, 30-36 h; Potency, µM (series often up to 46.1 µM), inactives show top-dose activity change, positive = activation, most hits filed as activators; also: % of control where 0% means no effect; nearly all actives have a fitted effect of over 55% in size
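HEK293 cells carry an SMN2 minigene-luciferase reporter in which exon 7 inclusion puts luciferase in frame. Cells were seeded at 2000 cells/well, attached for 10-12 hours, then exposed to compounds for 30-36 hours at 37C before ONE-Glo luminescence.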
* = called active by the depositor; ? = inconclusive; nt = no result given; [ ] = dose if it differs, or a comment. Calls follow the shape of the dose curve; as a rule, active = well fitted curve in the direction sought with a large enough effect; inconclusive = small, poorly fitted or top-dose-only effect, or another doubt; inactive = no such curve, though single readings can be large; an effect the other way counts as inactive or inconclusive. Potency is read from the fitted curve at half-maximal effect.

SMILES | Rab9 promoter act | ELG1 genotox | KinaseGlo FLuc | FLuc modulator | NPC1 promoter act | SMN2 splice enh
CNC(=O)Cn1cc(S(=O)(=O)Cc2ccccc2F)c2ccccc21 | nt | nt | nt | 0% | nt | nt
O=C(Cn1cc(C(=O)c2cccs2)c2ccccc21)Nc1ccc(Br)cc1 | nt | nt | nt | -5% | nt | -35%
Oc1ccccc1-c1cc(-c2ccco2)[nH]n1 | 15% | 5.8µM* | -4% | 9.5µM* | -2% | ?
Cc1ccc(/C=C/C(=O)Nc2cccc(S(=O)(=O)N3CCOCC3)c2)o1 | -1% | -1% | 1% | ? | 6% | -15%
O=C(Nc1ccc2c(c1)OCO2)c1c(F)cccc1F | 3.2µM* | ? | -1% | 12µM* | 3.5µM* | 10µM*
COc1cccc(C2=NC(C)(C)NC(c3ccccc3O)C2)c1 (configuration not stated) | 3% | 1% | -5% | 8.5µM* | -2% | -4%
CC(=O)Nc1cccc(-c2csc(Nc3ccc(Cl)cn3)n2)c1 | 3.2µM* | ? | 3% | 2.4µM* | 2µM* | 11µM*
O=C(CSc1nc2ccccc2[nH]1)NCc1ccco1 | 13% | ? | 1% | -13% | 8% | 16%
CCOc1ccccc1-c1cc(C(=O)N/N=C/c2ccc(O)c(OC)c2)c2ccccc2n1 | 3% | -14% | 12% | -5% | 0% | 25µM*
COc1ccc(-c2nnc(N(C)C(=O)c3ccco3)s2)cc1OC | 26% | 10% | nt | -11% | 15% | nt
CCC(=O)N1CCc2cc(Br)cc(S(=O)(=O)CCC(=O)Nc3cccc(Cl)c3)c21 | nt | nt | nt | 4% | nt | -1%
COc1ccc(S(=O)(=O)N2CCC(C(=O)Nc3nccs3)CC2)cc1 | ? | ? | nt | 12µM* | 2.8µM* | nt
O=C(Nc1cccc(Cl)c1)N1CCC(CO)(CCOc2ccccc2)CC1 | 0% | -1% | 3% | 1% | -1% | nt
Cn1ccs/c1=N\C(=O)Nc1cccc(C(F)(F)F)c1 | 28% | 4% | nt | 24µM* | ? | nt
Cc1ccc(Cn2c(CNS(=O)(=O)c3ccc(Cl)s3)nc3cccnc32)cc1 | nt | nt | nt | -13% | nt | nt
Cc1ccc(NC(=O)NCCOCCn2c(=O)oc3ccccc32)cc1C | nt | nt | nt | -12% | nt | -16%
CC(C)(C)NC(=O)Cn1cc(S(=O)(=O)Cc2ccccc2Cl)c2ccccc21 | nt | nt | nt | 0% | nt | nt
COc1cc(CNCc2ccc(SC)cc2)cc(OC)c1 | -2% | -1% | nt | 4% | -1% | nt
O=C(c1cccc(OC2CCN(Cc3ccc(F)cc3)CC2)c1)N1CCCC1 | -12% | 0% | nt | 5% | 1% | nt
CN(C)c1ccc(/C=C/c2ccc3c4ccccc4ccc3[n+]2-c2ccccc2)cc1 | -41% | -4% | 10µM* | 27µM* | -47% | -50%
Cc1ccc(C(=O)Cn2cnc3ccccc3c2=O)cc1 | 2.5µM* | ? | -1% | 21µM* | ? | 11µM*
CC(C)(C)c1nnc(N/N=C/c2ccccc2O)n(N)c1=O | -16% | -2% | -2% | ? | -7% | -71%
Cc1ccc(-c2cn(-c3ccccc3F)c(=S)[nH]2)cc1 | 3.2µM* | 15% | nt | ? | ? | nt
CCCCN1CCc2c([nH]c3ccccc23)C1=O | 2.5µM* | ? | -2% | -3%[2.3 µM] | ? | ?
COc1ccc(OCc2cc(C(=O)N(C)Cc3cc(C)no3)no2)c(Cl)c1 | 4µM* | ? | nt | 6µM* | 2.8µM* | nt
SMILES | Rab9 promoter act | ELG1 genotox | KinaseGlo FLuc | FLuc modulator | NPC1 promoter act | SMN2 splice enh
Cc1cccc2cc3c(nc12)-c1ccccc1C3=O | 3% | ? | nt | 15µM* | 1% | nt
O=C(C#Cc1ccccc1)Nc1ccc(F)cc1 | 12% | 10% | nt | 12µM* | 16% | nt
COc1ccc(NC(=S)NC(=O)CC(C)C)c(OC)c1 | 14% | 6% | -2% | 13µM* | 14% | 20%
Cc1nnc(C)n1/N=C/c1ccc(-c2ccccc2Cl)o1 | 1% | 23µM* | nt | -13% | -2% | nt
O=C(Nc1ccc2[nH]ncc2c1)c1ccccc1Cl | 3.5µM* | ? | nt | 9.5µM* | 4µM* | nt
Cn1c(=O)[nH]c(=O)c2c1nc(SCC(N)=O)n2Cc1cccc(Br)c1 | -8% | 21µM* | nt | 1% | 2% | nt
O=C(Cc1ccccc1)Nc1nc(=O)c2ccccc2s1 | nt | 4% | -3% | 5% | -2% | 1%
CC(C)c1cnc2c(c1SCC(=O)N1CCCCC1)c(=O)n(C)c(=O)n2C | nt | nt | nt | -1% | nt | nt
C(=N\Nc1nc2ccccc2[nH]1)/c1cccs1 | 4µM* | ? | nt | 3.8µM* | 3.2µM* | nt
CCCCN(CCCC)S(=O)(=O)c1ccc(NC(=O)Cc2cccs2)cc1 | -11% | -5% | 17% | -8% | -5% | 2%
COc1ccc(-c2cc(C(=O)Nc3ccc(Br)cc3)no2)cc1 | 0% | ? | nt | 1% | -2% | nt
O=C(CSc1nnc(Nc2ccccc2)s1)NC1CC1 | 0% | 5% | nt | ? | 0% | nt
CC(=O)Nc1cccc(/C(C)=N/NC(=O)c2ccc(O)cc2)c1 | 2% | 0% | 2% | ? | 4% | 8%
COC(=O)c1sc2cccc(F)c2c1S(=O)(=O)NCc1ccc(F)cc1 | nt | nt | nt | 0% | nt | nt
Cn1cc(CCCC(=O)NCc2cccc(Br)c2)c2ccccc21 | nt | nt | nt | -3% | nt | nt
COc1ccccc1-c1cc(NC(=O)COc2ccccc2Cl)n(-c2ccccc2)n1 | nt | nt | nt | -3% | nt | nt
CCc1ccc(OCC(=O)Nc2ccncc2)cc1 | 2% | -2% | nt | 11µM* | 0% | nt
O=C(O)c1ccc(/C=N/O)cc1 | -1% | 1% | nt | 0% | -5% | nt
Cc1nc(NC(=O)Nc2ccc(Cl)cc2)sc1C | 3.2µM* | 10% | 0% | ? | 12% | ?
C=CCc1c(C)nc(-c2ccccc2)nc1N/N=C(\C)c1ccc(N)cc1 | -17% | -1% | -1% | 12µM* | -5% | -29%
COc1cccc(C(=O)OCC(=O)c2c[nH]c3ccccc23)c1O | 17% | ? | -3% | 19µM* | 13% | 25%
Oc1ccc(/C=N/Nc2nccnc2Cl)c(O)c1 | -11% | ? | 3.5µM* | 24µM* | 1% | -32%
Cc1ccc(C2=CSC3=NNC4(CCCCC4)NN23)cc1 | 4.5µM* | 15% | 1% | 11µM* | -14% | -17%
O=C(Oc1ccc2c(c1)O/C(=C\c1ccncc1)C2=O)c1ccccc1 | 1% | 5% | -1% | -12% | -8% | 13%
Cn1c(SC2CCCCC2=O)nnc1-c1ccccc1F (configuration not stated) | -6% | 5% | 2% | 6% | 0% | 19%

Assay outcomes from PubChem.
